TDP1 block – TDP1 (human) enzyme inhibition; recombinant TDP1, AlphaScreen DNA substrate cleavage; 350,000 tested, 0.28% active; AID 485290; Q9NUW8; Potency, µM (doses to about 130 µM), hits mostly inhibitors; note: nearly all actives have a fitted effect of over 40% in size
Target sequence (Q9NUW8 whole entry, looked up): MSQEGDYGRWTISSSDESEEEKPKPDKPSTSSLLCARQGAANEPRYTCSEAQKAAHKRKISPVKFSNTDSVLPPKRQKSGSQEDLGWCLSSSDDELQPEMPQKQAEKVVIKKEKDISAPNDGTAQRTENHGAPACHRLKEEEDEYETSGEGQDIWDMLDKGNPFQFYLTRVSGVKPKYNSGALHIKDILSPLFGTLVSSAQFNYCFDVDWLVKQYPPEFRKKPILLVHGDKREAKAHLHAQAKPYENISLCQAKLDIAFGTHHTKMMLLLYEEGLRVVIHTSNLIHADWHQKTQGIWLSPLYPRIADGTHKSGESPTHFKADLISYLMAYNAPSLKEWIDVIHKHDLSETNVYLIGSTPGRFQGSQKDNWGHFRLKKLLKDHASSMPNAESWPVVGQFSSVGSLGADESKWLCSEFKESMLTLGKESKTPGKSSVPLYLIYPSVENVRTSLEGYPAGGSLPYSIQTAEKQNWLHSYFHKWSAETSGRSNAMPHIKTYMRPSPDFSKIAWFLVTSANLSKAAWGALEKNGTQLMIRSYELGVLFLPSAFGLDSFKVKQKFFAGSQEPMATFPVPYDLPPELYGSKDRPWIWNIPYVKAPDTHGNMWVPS
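Steps: enzyme plus compound, 15 min RT; add biotin/phosphotyrosine-FITC oligonucleotide (15 nM final), react 5 min; add donor/acceptor beads (10 ug/ml final), 10 min; read AlphaScreen. Tdp1 at 1 nM final.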
DT40 TDP1 no CPT – qHTS for Inhibitors of human tyrosyl-DNA phosphodiesterase 1 (TDP1): qHTS in cells in absence of CPT. AID 686978, 2013. Potency, µM (highest dose often 46.2 µM), actives largely listed as inhibitors. 420,000 tested, 15% active. DT40 Tdp1-/- hTDP1 cells, no CPT, ATP luminescence, 48 h; note: nearly all actives have a fitted effect of over 55% in size
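Compound effects on proliferation are scored in DT40 Tdp1-/-;hTDP1 cells in the absence of CPT. ATP levels (CellTiter-Glo luminescence) are recorded after a ≥48 hr, 37 °C incubation.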
HepG2 tox – HepG2 cytotoxicity, counter-screen for TGF-b inhibitors. HepG2 CAGA-GFP viability, ATP luminescence, 18 h. 410,000 tested, 0.76% active. Potency, µM (doses to about 46.1 µM), most hits filed as cytotoxic. AID 588856
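HepG2 CAGA-GFP cells (1000/well, DMEM with 1% FBS) received compound, then TGF-beta at 500 pg/mL final, and were incubated 18 hours at 37 degrees C. Viability was read by CellTiter-Glo luminescence. Media-only wells were set as complete cell-killing and DMSO as no toxicity.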
IL-1B inflam inh – inflammasome signaling inhibition, IL-1 beta readout; THP-1 LPS/ATP IL-1B secretion, AlphaLISA, 16 h; active compounds read low; activity change, % at 57.5 µM; 360,000 tested, 4.7% active; AID 743279; in the data active = activity change below about -50%; inconclusive = mostly about -30% to -49%
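Secreted IL-1B measured by AlphaLISA bead assay after 16 h compound exposure of THP-1 cells; compounds (final up to 57.5 uM) added 1 h before LPS (250 ng/mL) and ATP (1.25 mM) stimulation; lower signal means less secretion.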
TGFb SMAD3 inh – blocks TGF-b signaling | Potency, µM (highest dose often 46.1 µM), hits mostly inhibitors | HepG2 CAGA-GFP TGF-b/SMAD3 reporter, GFP fluorescence, 18 h; TGF-beta stimulated, 500 pg/mL final | 410,000 tested, 1.2% active; note: nearly all actives have a fitted effect of over 65% in size
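Smad-responsive CAGA-GFP expression was quantified in HEPG2 cells exposed to compounds and 500 pg/mL final TGF-beta for 18 h at 37 degrees C; unstimulated wells defined full inhibition.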
DT40 TDP1 CPT – DT40-hTDP1 cell growth loss with CPT | chicken DT40 Tdp1-/-;hTDP1 cells + 20 nM CPT, ATP luminescence, 48 h | Potency, µM (doses to about 46.2 µM), most hits filed as inhibitors | 420,000 tested, 12% active | AID 686979; note: nearly all actives have a fitted effect of over 55% in size
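Cell growth measured by CellTiter-Glo luminescence after a minimum 48 h, 37 C compound exposure with 20 nM CPT in Tdp1-knockout DT40 cells stably expressing hTDP1, seeded 400/well; qHTS titration format.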
Each line names hits and unclear results; the compound was inactive in the other large screens. Compounds with a hit are over-represented: about 19% of the library has one in this group of screens. Unless noted, calls come from the whole dose curve; as a rule, active = well fitted curve in the direction sought with a large enough effect; inconclusive = small, poorly fitted or top-dose-only effect, or another doubt; inactive = no such curve, though single readings can be large; an effect the other way counts as inactive or inconclusive.

Cc1ccc2ccc(C(Nc3ccccc3)c3ccc(Cl)cc3)c(O)c2n1 (centres undefined)	DT40 TDP1 no CPT 3.26µM, DT40 TDP1 CPT 4.11µM (no result: TDP1 block, HepG2 tox, TGFb SMAD3 inh)
C=CCNC(=O)N[C@@H](Cc1ccccc1)C(=O)OC	none
Cc1ccc(Nc2sc(C(=O)c3ccccc3)c(N)c2C(=O)NC(C)C)cc1	DT40 TDP1 no CPT inconclusive, TGFb SMAD3 inh inconclusive, DT40 TDP1 CPT inconclusive (no result: IL-1B inflam inh)
O=C(CCCn1c(=O)c2sccc2n(Cc2ccc(F)cc2)c1=O)NCc1ccco1	DT40 TDP1 no CPT 21µM, DT40 TDP1 CPT 26µM
CCCn1c(SCc2ccc(Cl)cc2)nc2c1c(=O)[nH]c(=O)n2C	DT40 TDP1 no CPT 16µM, DT40 TDP1 CPT inconclusive
Cc1cccc(C)c1-n1ncc(C(=O)Nc2ccc3c(c2)OCCO3)c1C1CCN(C(=O)OC(C)(C)C)CC1	DT40 TDP1 no CPT inconclusive, DT40 TDP1 CPT inconclusive (no result: IL-1B inflam inh)
Cc1ccc(N2CCN(C(=O)c3nn(C)c4c3CS(=O)(=O)c3ccccc3-4)CC2)c(C)c1	DT40 TDP1 no CPT 21µM, TGFb SMAD3 inh inconclusive, DT40 TDP1 CPT 18µM
O=C(Nc1ccc(SC(F)F)cc1)c1cc(-c2ccc3c(c2)OCCO3)on1	TGFb SMAD3 inh inconclusive (no result: IL-1B inflam inh)
O=C(CS(=O)(=O)c1cccc2nsnc12)NCc1ccccc1Cl	DT40 TDP1 no CPT inconclusive (no result: IL-1B inflam inh)
COc1cccc(CNC(=O)c2ccc3c(c2)nc2n3CCC(C)C2)c1OC (centres undefined)	none (no result: IL-1B inflam inh)
CC(=O)Nc1ccc(S(=O)(=O)N2c3ccc(F)cc3CCC2C)cc1 (centres undefined)	DT40 TDP1 no CPT 5.8µM, TGFb SMAD3 inh inconclusive, DT40 TDP1 CPT 7.3µM (no result: TDP1 block)
O=c1c2ccccc2nc2c3ccccc3c(Cl)nn12	none (no result: DT40 TDP1 no CPT, HepG2 tox, IL-1B inflam inh, TGFb SMAD3 inh, DT40 TDP1 CPT)
CCc1ccccc1NC(=O)CSc1nc2cc(C(=O)NCC3CCCO3)ccc2c(=O)n1CC1CCCO1 (centres undefined)	DT40 TDP1 no CPT inconclusive, DT40 TDP1 CPT inconclusive (no result: TDP1 block)
N#C/C(=C\c1ccc(Sc2ccc(Cl)cc2)o1)c1nc2ccccc2[nH]1	DT40 TDP1 no CPT 13µM, DT40 TDP1 CPT 20.6µM
COc1ccc(-c2nc(SC(C)C(=O)NC3CC3)n[nH]2)cc1 (centres undefined)	TGFb SMAD3 inh inconclusive
Cn1c(N/N=C/c2cc3ccccc3nc2Cl)nc2ccccc21	DT40 TDP1 no CPT 2.59µM, HepG2 tox 5.62µM, DT40 TDP1 CPT 3.26µM
O=C(NCc1cccs1)c1ccc2c(c1)sc1nc(-c3ccc(F)cc3)cn12	DT40 TDP1 no CPT inconclusive (no result: IL-1B inflam inh)
COc1ccc(OC)c(C(C(=O)NCc2ccco2)N(C(=O)Cn2nnc3ccccc32)C2CC2)c1 (centres undefined)	DT40 TDP1 no CPT 16µM, DT40 TDP1 CPT 13µM
CC1CCN(C(=O)CSc2nc3ccccc3s2)CC1	none
CCNc1ncc2nc(-c3ccc(Cl)cc3)c(=O)n(C[C@H]3CCCO3)c2n1	none (no result: TDP1 block, HepG2 tox, IL-1B inflam inh, TGFb SMAD3 inh)
CCOC(=O)c1ccc(N2C(=O)c3n[nH]c(-c4ccco4)c3C2c2ccccc2OC)cc1 (centres undefined)	DT40 TDP1 no CPT 6.5µM, HepG2 tox 5µM, TGFb SMAD3 inh inconclusive, DT40 TDP1 CPT 18µM (no result: IL-1B inflam inh)
Clc1ccc2nc(C3CCCCC3)c(Cc3ccsc3)n2c1	DT40 TDP1 no CPT inconclusive, TGFb SMAD3 inh inconclusive, DT40 TDP1 CPT 23.1µM (no result: TDP1 block)
CCN1C(=O)N/C(=C/c2ccc(C)o2)C1=O	DT40 TDP1 no CPT 20.6µM, DT40 TDP1 CPT 23.1µM
CCN1C(=O)[C@@H]2[C@@H](c3ccc(SC4CCCCC4)c(OC)c3)N3CCCC[C@@]3(C(=O)OC)[C@@H]2C1=O	DT40 TDP1 no CPT inconclusive, IL-1B inflam inh inconclusive, DT40 TDP1 CPT 21µM
